In PubChem BioAssay AID2289 (National Center for Advancing Translational Sciences (NCATS), 2010):
Out of some 340,000 compounds screened, about 3,300 (0.97%) were called active. About 9% were inconclusive and are not listed. Calls follow the shape of the dose curve; as a rule, active = well fitted inhibition curve with a large enough effect; inconclusive = small, poorly fitted or top-dose-only effect, or effect the other way; inactive = flat fitted curve, though single readings scatter. The list shows a part of the results.

Test: qHTS Assay for Modulators of miRNAs and/or Inhibitors of miR-21; also: nearly all actives have a fitted effect of over 55% in size
Conditions: HeLa miR-21-FLuc reporter, luciferase luminescence, 48 h; actives lower the signal
Description: MLSCN Grant: 1 R21 NS059478-01 Assay Provider: Qihong Huang, The Wistar Institute NCGC Assay Overview: MicroRNAs (miRNAs) are endogenously encoded small (~20-25 nucleotides), nonprotein-coding RNAs that are involved in post-transcriptional repression of target messenger RNAs (mRNAs) (Le and Hannon, 2004). Estimated to be involved in the regulation of 30% of all protein-coding mRNAs (Filipowicz et al., 2008), miRNAs play a significant role in many biological processes including cellular differentiation and tissue development (Ghildiyal and Zamore, 2009).
NCGC Assay Protocol Summary: Reagents: HeLa cells stably expressing firefly luciferase (FLuc) under the control of a CMV promoter (upstream) and a miR-21 binding sequence directly downstream of the gene. These cells endogenously express miR-21. Control compounds used were compound C3 (provided by collaborator), N6-phenyladenosine (MP Biomedicals, 0215379625), and DMSO. Assay Summary: 6uL of HeLa miR-21-FLuc cells in assay buffer (DMEM, Invitrogen #21063-029; 10% FBS, HyClone #SH30071.03) were dispensed at 2000cells/well (3.3 x 10^5 cells/mL) into Greiner solid-white TC-treated 1536-well plates using a Multidrop Combi (Thermo Fisher Scientific). Plates were incubated for one hour at 37 degree Celsius, 95% humidity, 5% CO2. These assay plates were then treated with 23nL of compound or DMSO using a Kalypsys pin tool, which allows for delivery of a 24-point titration of each compound to the assay plate, with a final compound concentration ranging from approximately 40uM to 5pM. Assay plates were then incubated for 48 hours. After incubation, plates were allowed to come to RT for one hour prior to delivery of 3uL of 3X luciferase detection reagent. After a 15 minute incubation to allow for cell lysis, luciferase activity was measured using a ViewLux CCD imager (PerkinElmer), with an average exposure time of 2-12 seconds. Keywords: NIH Roadmap, MLPCN, MLSMR, qHTS, miR-21, microRNA, firefly luciferase, FLuc.
Potency is read from the fitted curve at half-maximal effect.

Potency, active:
COc1ccc2oc(=O)c(-c3nc4ccccc4o3)cc2c1 9.27 µM
Cc1ccc(S(=O)(=O)Oc2cccc(/C=N/Nc3ccc(C(=O)O)cc3)c2)cc1 13.1 µM
COc1ccc2c(CC(=O)N3CCc4ccccc43)coc2c1 2.93 µM
COc1ccccc1/C=N/Nc1nncc2ccccc12 4.65 µM
Cc1ccc(-c2cc(NC(=O)c3ccccc3Cl)on2)cc1 2.61 µM
O=C(Nc1ccccc1)c1ccc(-c2ccccc2C(F)(F)F)o1 13.1 µM
O=C(NCc1ccccc1)c1cccc(COc2ccc3c(c2)CCC3)c1 0.585 µM
Cc1ccc(OCC(=O)O/N=C(\N)c2ccncc2)c(C)c1 4.14 µM
CC(=O)c1ccc(N2CCc3ccccc3C2)c([N+](=O)[O-])c1 9.27 µM
O=C(c1ccco1)N1CCN(C(c2ccccn2)c2nnnn2C2CCCC2)CC1 (stereo unspecified) 7.36 µM
Cc1ccc2cc(CCNC(=O)c3cccs3)c(=O)[nH]c2c1 4.14 µM
CCOCCCNC(=O)c1cccc(OC2CCN(S(C)(=O)=O)CC2)c1 5.85 µM
O=C1/C(=C\c2cccs2)Sc2ccc3ccccc3c21 0.521 µM
N/C(=N\NC(=O)Nc1ccc(Cl)cc1)c1ccccn1 3.29 µM
Cc1ccccc1-c1nc(Cc2ccccc2)no1 14.7 µM
Cc1cc(Cl)c2oc(C(=O)N3CCN(c4cccc(C)n4)CC3)c(C)c2c1 4.65 µM
COc1ccc(Cn2c(C3CC3)nc3ccc(NC(C)=O)cc3c2=O)cc1 3.29 µM
COc1ccc(CNC(=S)N/N=C(/C)c2ccccc2)cc1 11.7 µM
O=C(N/N=C1\CCCCc2ccccc21)c1ccccn1 5.85 µM
COc1ncnc2c1oc1ccccc12 8.26 µM
O=C(NC1CCCCC1)c1ccc(-c2cccc([N+](=O)[O-])c2)o1 1.31 µM
CCOc1ccc(-c2cn(-c3ccc(OC)cc3)c(SC)n2)cc1 2.93 µM
Fc1cccc(Cl)c1CSc1nnc(-c2ccncc2)o1 14.7 µM
O=c1c2ccccc2nc(SCc2nc3ccccc3s2)n1CCCO 11.7 µM
FC(F)(F)c1cc(Cl)c2nc(-c3ccccc3)cn2c1 0.369 µM
CCN(CC)c1nc(C)nc2c1cnn2CCc1ccccc1 5.85 µM
Cc1ccc(OC(=O)c2cccc(S(=O)(=O)N(C)C)c2)c(-n2nc3ccccc3n2)c1 5.85 µM
CC(C)c1ccc(NC(=O)C2=NNC(=O)CC2)cc1 2.33 µM
N#Cc1c(N2CCOCC2)nsc1-c1ccccc1 13.1 µM
Clc1ccccc1OCCn1nnc2ccccc21 13.1 µM
CCNc1nc(NCC)nc(N/N=C/c2ccc(O)c(O)c2)n1 18.5 µM
